Source: PubChem BioAssay
p97 ATPase inh: inhibitors of human p97 ATPase, primary screen, biochemical | hit rate 0.42% among 220,000 | inhibition, % at 8 µM | recombinant p97 ATPase, Kinase-Glo ATP luminescence, 3 h | AID 1481, 2009 | Transitional endoplasmic reticulum ATPase (Homo sapiens), P55072; in the data active means inhibition above about 15%;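 further: 0% = DMSO vehicle and 100% = wells lacking enzyme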
PREPL inhibitor: PREPL enzyme inhibitors, primary screen, biochemical, fluorescence polarization; Prolyl endopeptidase-like (Homo sapiens), Q4J6C6; recombinant PREPL, fluorescence polarization activity-based probe; inhibition, % at 5.96 µM; hit rate 0.68% among 320,000; AID 2751, 2010; in the data active means inhibition above about 43%;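 further: 0% = enzyme with DMSO and 100% = wells lacking enzyme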
Hck Nef HTS: inhibitors of Nef-activated human Hck kinase, primary screen, biochemical, Z-Lyte FRET, 384-well, Hck-YEEI. Tyrosine-protein kinase HCK (Homo sapiens), P08631. Recombinant Hck-YEEI plus Nef, Z-Lyte FRET kinase assay. inhibition, % at 20 µM. hit rate 0.68% among 220,000. AID 463187, 2010;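 active means Hck-Nef kinase inhibition above about 50%, limit read from the data; inactive means inhibition below that limit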;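 further: 0% = DMSO with Hck plus Nef and 100% = Hck alone without Nef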
LYPLA1 inh: LYPLA1 inhibitors, primary screen, counter-screen for PME1 inhibitor project, biochemical, fluorescence polarization, FP-Rh probe ABPP. Acyl-protein thioesterase 1 (Homo sapiens), O75608. recombinant LYPLA1. inhibition, % at 5.9 µM. hit rate 0.16% among 320,000. AID 2174, 2009;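 active means inhibition above the mean of all tested compounds plus 3 SD, set per campaign, cut at about 14% in these data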;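 further: inhibitors block serine hydrolase probe labeling of LYPLA1 so polarization falls; 0% = enzyme with DMSO and 100% = wells lacking LYPLA1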
Target sequence (O75608 whole entry, looked up): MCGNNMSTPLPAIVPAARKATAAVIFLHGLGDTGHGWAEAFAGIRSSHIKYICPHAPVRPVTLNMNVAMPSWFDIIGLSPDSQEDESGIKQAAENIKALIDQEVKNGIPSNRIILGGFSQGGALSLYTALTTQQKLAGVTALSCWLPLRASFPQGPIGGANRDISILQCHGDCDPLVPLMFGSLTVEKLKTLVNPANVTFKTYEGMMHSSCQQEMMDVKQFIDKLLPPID
Rin1-Abl PPI inh: inhibitors of Rin1-Abl protein binding, primary screen, biochemical, TR-FRET. Tyrosine-protein kinase ABL1 (Homo sapiens) + Ras and Rab interactor 1 (Homo sapiens), …. inhibition, % at 7.35 µM. hit rate 0.4% among 360,000. AID 588664, 2011; in the data active means inhibition above about 5%, passing the limit was not always enough
LYPLA2 counter: LYPLA2 inhibitors, primary screen, counter-screen for PME1 inhibitor project, biochemical, fluorescence polarization, FP-Rh probe ABPP; recombinant LYPLA2; Acyl-protein thioesterase 2 (Homo sapiens), O95372; AID 2177, 2009; inhibition, % at 5.9 µM; hit rate 0.38% among 320,000;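 active means inhibition above the screen-wide mean plus 3 SD, limit set per campaign, cut at about 26% in these data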;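 further: 0% = LYPLA2 with DMSO and 100% = wells lacking LYPLA2 enzyme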
Target sequence (O95372 whole entry, looked up): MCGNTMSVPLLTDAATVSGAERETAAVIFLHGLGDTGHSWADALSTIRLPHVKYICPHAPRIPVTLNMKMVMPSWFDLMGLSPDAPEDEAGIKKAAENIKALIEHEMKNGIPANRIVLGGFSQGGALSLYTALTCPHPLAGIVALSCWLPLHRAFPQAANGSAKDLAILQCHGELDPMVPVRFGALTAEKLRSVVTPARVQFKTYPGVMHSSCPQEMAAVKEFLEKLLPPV
Rin1-Abl confirm: Rin1-Abl binding inhibitor retest, confirmation, biochemical, TR-FRET; purified proteins; AID 602124, 2011; inhibition, % at 7.35 µM; hit rate 49% among 1,300; shares compounds with Rin1-Abl PPI inh
GFP quencher: GFP fluorescence inhibitors and quenchers, artefact control for Rin1-Abl interaction inhibitor project, biochemical; shares compounds with Rin1-Abl PPI inh; inhibitors/quenchers counterscreen; inhibition, % at 6.75 µM; hit rate 8.5% among 1,300; AID 602125, 2011;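 further: ABL1-eGFP fusion protein alone without its partner RIN1-SBP; 0% = protein with vehicle and 100% = wells lacking protein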
Numbers without * were called inactive; · = no result shown. In the library only some 1.7% were active in any assay of this set; here they are far more common. Unless noted, no stated cut-off is given here; in the data, active means inhibition above about 6.5%; inactive means the rest.

SMILES	p97 ATPase inh	PREPL inhibitor	Hck Nef HTS	LYPLA1 inh	Rin1-Abl PPI inh	LYPLA2 counter	Rin1-Abl confirm	GFP quencher
Cc1ccc(-n2c(SCC(=O)NCc3ccco3)nnc2-c2cccnc2)cc1	4.3	3.7	14.6	5.7	7.4*	1.6	8.4*	-3.9
O=C1CC(c2ccccc2)(c2ccccc2)c2ccccc21	·	·	·	·	0.4	·	·	·
CCN(CC)c1ccc(NC(=O)Cn2c(C(C)NC(=O)c3ccccc3)nc3ccccc32)cc1 (stereo not given)	0.1	11.6	15.2	-3.5	-3.3	1.6	·	·
CCC(C)N(C(=O)Cn1nnc(-c2ccc(Cl)cc2)n1)C1CCS(=O)(=O)C1 (stereo not given)	·	15.6	·	0.4	4.0	-3.5	·	·
Cc1ccc2cccc(OC(=O)c3c(F)cccc3Cl)c2n1	·	·	·	·	0.9	·	·	·
CCCCOc1ccc(C(=O)N(Cc2ccco2)C2CCS(=O)(=O)C2)cc1 (stereo not given)	·	-3.0	·	4.7	9.6*	22.1	2.5	-1.7
COc1ccc(N2CCN(C(=O)CCS(=O)(=O)c3ccc(OC)cc3)CC2)cc1	0.4	14.7	13.7	0.4	1.4	8.1	·	·
NC(=NCc1ccco1)NC(=O)c1ccc(Cl)cc1	·	3.0	·	-2.2	1.5	0.9	·	·
COc1cccc(C(=O)N2CCN(c3ccc(N4CCOCC4)nn3)CC2)c1	·	9.9	·	7.1	2.6	9.9	·	·
Oc1ccc(/C=N/N(c2ccccc2)c2ccccc2)c(O)c1O	·	19.0	·	-9.4	10.4*	-2.6	5.7	3.7
COc1ccc(OC)c(C(c2c(C)[nH][nH]c2=O)c2c(C)[nH][nH]c2=O)c1	·	-8.0	·	-2.1	7.9*	2.7	-1.1	0.5
NC(Cc1ccc(Cl)cc1)c1csc(NC(=O)NCCc2ccccc2)n1 (stereo not given)	·	·	·	·	6.3	·	·	·
COc1ccc(Nc2nc(=O)c3cc([N+](=O)[O-])ccc3s2)cc1	5.4	·	48.1	·	-2.6	·	·	·
Cc1ccc(NC(=O)CSc2nnc(-c3cccnc3)n2-c2ccc(C)cc2)cc1	-0.7	-2.8	-10.7	-0.8	11.0*	9.1	10.5*	-1.1
CCN(c1ccccc1)S(=O)(=O)c1ccc(Cl)c(NC(=O)COC(=O)c2ccc(O)cc2)c1	-6.3	-12.2	-0.8	-16.1	-0.4	-14.4	·	·
Oc1c(Cl)cc(CN2CCOCC2)c2cccnc12	·	12.6	·	1.8	7.4*	4.9	1.5	1.0
CN(CC(=O)Nc1cc(S(=O)(=O)N2CCOCC2)ccc1Cl)C1CCS(=O)(=O)C1 (stereo not given)	2.2	22.9	22.5	0.1	9.4*	-4.6	0.6	-0.8
COc1ccccc1OCC(=O)NC1CCSc2ccccc21 (stereo not given)	·	7.7	·	0.1	-0.9	3.7	·	·
COc1ccccc1C(=O)NCC1CCN(c2ccc(S(=O)(=O)N3CCOCC3)cc2)CC1	-1.9	12.0	-1.5	2.3	21.7*	4.8	13.3*	-0.6
CN(C)CCNc1ncnc2c1sc1nc(N3CCCC3)c3c(c12)CC(C)(C)OC3	-2.8	34.0	31.9	2.9	7.2*	0.9	10.2*	-1.5
CN(Cc1ccc(F)cc1)C(=O)c1ccc(NS(=O)(=O)c2ccccc2)cc1	·	7.9	·	-1.8	9.5*	-7.5	0.8	-0.1
COc1ccc(O)c(C(c2c(C)[nH][nH]c2=O)c2c(C)[nH][nH]c2=O)c1	5.0	13.6	19.7	0.0	22.2*	4.6	-0.3	-1.2
O=C(c1ccc2ccccc2n1)N1CCN(S(=O)(=O)c2ccccc2)CC1	·	6.7	·	·	-0.5	·	·	·
C[C@@H]1CN([C@@H](C)CO)C(=O)CCCn2nncc2CO[C@@H]1CN(C)S(=O)(=O)c1cccc(F)c1	·	·	·	·	13.6*	·	-0.9	0.2
COc1ccc(OC)c(NC(=O)COc2ccc(S(=O)(=O)NC(C)C)cc2)c1	1.3	16.1	-10.7	2.3	7.4*	3.1	-0.8	0.2
SMILES	p97 ATPase inh	PREPL inhibitor	Hck Nef HTS	LYPLA1 inh	Rin1-Abl PPI inh	LYPLA2 counter	Rin1-Abl confirm	GFP quencher
Cc1c(Cl)cccc1N(CC(=O)NC(C)c1ccccc1)S(C)(=O)=O (stereo not given)	·	-13.2	·	1.8	0.2	1.0	·	·
O=Cc1cn(-c2ccccc2)nc1-c1cc2c(ccc3ccccc32)oc1=O	8.4	-27.7	24.3	-4.2	-0.9	-7.5	·	·
O=C1OCC(c2ccc(Cl)s2)=C1c1ccccc1[N+](=O)[O-]	·	-21.4	·	-1.3	3.4	-1.6	·	·
COc1ccc(NC(=O)C2(C)Cc3c(-c4cccc(C(N)=O)c4)ccnc3O2)cc1 (stereo not given)	·	·	·	·	10.1*	·	3.1	0.6
COc1ccc2c(c1)CC/C(=C/c1ccco1)C2=O	-5.7	10.0	11.6	-3.5	-2.2	-2.3	·	·
O=C(Nc1cccc2nsnc12)C1CC(=O)N(c2ccccc2)C1 (stereo not given)	3.0	1.3	4.0	-0.7	10.4*	0.5	-5.1	-0.7
Cc1ccccc1-c1n[nH]c(=S)n1/N=C/C=C/c1ccco1	7.9	5.8	-3.4	0.5	1.4	-2.4	·	·
O=C1OC(c2ccccc2)Cc2cc(C(=O)N3CCN(c4ccc(F)cc4)CC3)ccc21 (stereo not given)	·	·	·	·	-0.9	·	·	·
Cc1nn(C)cc1C(C(=O)NC1CCCCC1)N(C(=O)c1cnccn1)c1ccc(Oc2ccccc2)cc1 (stereo not given)	1.1	8.0	-5.9	-1.6	4.0	1.5	·	·
COc1ccc(OC)c(NC(=O)c2cc(S(=O)(=O)N3CCCC3)cn2C)c1	·	6.4	·	0.8	-0.8	4.7	·	·
CCCOC(=O)c1ccc(NC(=O)CCC(=O)OCC)cc1	-7.1	-0.7	-3.1	1.6	10.4*	3.6	13.9*	1.6
COc1cc(OC)c(OC)cc1/C=N/Nc1nc2ccccc2[nH]1	6.3	11.4	3.7	0.6	-5.2	-1.9	·	·
